# Results: the supplement of paper PMC7765376
# Over roughly 1,500 compounds, “Excess HSA synergy score (sum over dose matrix of excess over highest single agent)” has its median near 43; the lowest 2% begin near -900. For the sample, the lowest values were picked, then their nearest neighbours and some compounds at random.
# Test system: PEO-1
# Assay: Excess HSA synergy score (sum over dose matrix of excess over highest single agent) (score (summed % response)); higher = less synergy / more antagonism (negative = synergy)
# Settings: 72 h, read-out: viability/apoptosis luminescence (CellTiter-Glo or Caspase3-Glo / not stated per table)
# [1] = matrix design: 6x6, 5-fold dilutions (primary screen)
SMILES,Excess HSA synergy score [1],"Excess HSA synergy score (matrix design: 10x10, 9-step dilutions (confirmatory))"
CC(C)c1cc(C(=O)N2Cc3ccc(CN4CCN(C)CC4)cc3C2)c(O)cc1O [Onalespib] + CC[C@H](NC(=O)[C@H](C)NC)C(=O)N1C[C@@H](O)C[C@H]1Cc1c(-c2[nH]c3cc(F)ccc3c2C[C@@H]2C[C@H](O)CN2C(=O)[C@H](CC)NC(=O)[C@H](C)NC)[nH]c2cc(F)ccc12 [Birinapant],13.4,
Cc1ccc(F)c(NC(=O)Nc2ccc(-c3cccc4[nH]nc(N)c34)cc2)c1 [Linifanib] + CC[C@H](NC(=O)[C@H](C)NC)C(=O)N1C[C@@H](O)C[C@H]1Cc1c(-c2[nH]c3cc(F)ccc3c2C[C@@H]2C[C@H](O)CN2C(=O)[C@H](CC)NC(=O)[C@H](C)NC)[nH]c2cc(F)ccc12 [Birinapant],-40,
Cc1ccccc1C(C(=O)NC1CCCCC1)N(C(=O)Cn1ccnc1C)c1cccc(F)c1 (stereo not drawn) + CC[C@H](NC(=O)[C@H](C)NC)C(=O)N1C[C@@H](O)C[C@H]1Cc1c(-c2[nH]c3cc(F)ccc3c2C[C@@H]2C[C@H](O)CN2C(=O)[C@H](CC)NC(=O)[C@H](C)NC)[nH]c2cc(F)ccc12 [Birinapant],12.3,
C[C@@H](Oc1cc(-n2cnc3ccc(CN4CCN(C)CC4)cc32)sc1C(N)=O)c1ccccc1C(F)(F)F + CC[C@H](NC(=O)[C@H](C)NC)C(=O)N1C[C@@H](O)C[C@H]1Cc1c(-c2[nH]c3cc(F)ccc3c2C[C@@H]2C[C@H](O)CN2C(=O)[C@H](CC)NC(=O)[C@H](C)NC)[nH]c2cc(F)ccc12 [Birinapant],-274,-1360
COc1cc2ncn(-c3cc(OCc4ccccc4C(F)(F)F)c(C(N)=O)s3)c2cc1OC + CC[C@H](NC(=O)[C@H](C)NC)C(=O)N1C[C@@H](O)C[C@H]1Cc1c(-c2[nH]c3cc(F)ccc3c2C[C@@H]2C[C@H](O)CN2C(=O)[C@H](CC)NC(=O)[C@H](C)NC)[nH]c2cc(F)ccc12 [Birinapant],-51.1,
COc1cc2ncn(-c3cc(OCc4ccccc4S(C)(=O)=O)c(C#N)s3)c2cc1OC [IKK-3 Inhibitor IX] + CC[C@H](NC(=O)[C@H](C)NC)C(=O)N1C[C@@H](O)C[C@H]1Cc1c(-c2[nH]c3cc(F)ccc3c2C[C@@H]2C[C@H](O)CN2C(=O)[C@H](CC)NC(=O)[C@H](C)NC)[nH]c2cc(F)ccc12 [Birinapant],113,
C[C@@H](O)[C@H](NC(=O)[C@@H]1CSSC[C@H](NC(=O)[C@H](N)Cc2ccccc2)C(=O)N[C@@H](Cc2ccc(O)cc2)C(=O)N[C@H](Cc2c[nH]c3ccccc23)C(=O)N[C@@H](CCCCN)C(=O)N1)C(N)=O + CC[C@H](NC(=O)[C@H](C)NC)C(=O)N1C[C@@H](O)C[C@H]1Cc1c(-c2[nH]c3cc(F)ccc3c2C[C@@H]2C[C@H](O)CN2C(=O)[C@H](CC)NC(=O)[C@H](C)NC)[nH]c2cc(F)ccc12 [Birinapant],120,
